Hit rate of the full screen: of about 39,000 compounds, about 3,300 (8.5%) were called active. Only a selection was taken, and actives are over-represented in it overall.
These compounds were tested on HepG2 (assay: cytotoxicity call (relative viability < 0.9)). Conditions: 10 µM.

SMILES	cytotoxicity call
C[C@@H]1CN([C@@H](C)CO)C(=O)c2cc(NC(=O)Nc3ccc(F)cc3)ccc2O[C@@H](C)CCCCO[C@@H]1CN(C)CC1CCCCC1	active
COc1ccc(CN(C)C[C@@H]2Oc3ccc(NC(=O)C4CC4)cc3CC(=O)N([C@@H](C)CO)C[C@H]2C)cc1	inactive
CC(CCC(=O)NCC(=O)O)C1CCC2C3C(O)CC4CC(O)CCC4(C)C3CC(O)C12C (stereo unspecified)	inactive
C[C@@H]1CN([C@H](C)CO)C(=O)Cc2cc(NC(=O)NC3CCCCC3)ccc2O[C@@H]1CN(C)S(C)(=O)=O	active
COc1ccc(S(=O)(=O)N(C)C[C@@H]2Oc3ccc(NC(=O)NC(C)C)cc3CC(=O)N([C@@H](C)CO)C[C@@H]2C)cc1	inactive
CCCNC(=O)C[C@@H]1CC[C@@H]2[C@@H](COc3ccc(NC(=O)c4ccc5c(c4)OCO5)cc3C(=O)N2C)O1	inactive
C[C@@H]1CN([C@@H](C)CO)C(=O)c2cc(C#CC3(O)CCCC3)cnc2O[C@@H]1CN(C)S(C)(=O)=O	inactive
C[C@@H]1CCCCO[C@@H](CN(C)CC2CC2)[C@H](C)CN([C@@H](C)CO)C(=O)c2cc(NC(=O)NC3CCCCC3)ccc2O1	inactive
O=C(C1=C[C@@H](c2csc3ccccc23)C[C@@H](OCc2ccc(CO)cc2)O1)N1CCN(Cc2ccccc2)CC1	inactive
C[C@@H]1CCCCO[C@H](CN(C)Cc2ccc3c(c2)OCO3)[C@H](C)CN([C@H](C)CO)C(=O)c2cc(NC(=O)Nc3ccccc3)ccc2O1	active
CC(C)NC(=O)Nc1cccc2c1O[C@@H](CN(C)C(=O)NC1CCCCC1)[C@@H](C)CN([C@H](C)CO)C2=O	inactive
C[C@@H]1CN([C@H](C)CO)C(=O)c2cccc(NS(C)(=O)=O)c2O[C@@H]1CN(C)C(=O)Nc1ccc2c(c1)OCO2	inactive
C[C@H](CO)N1C[C@H](C)[C@H](CN(C)C(=O)CN(C)C)Oc2cc(C#Cc3ccc(F)cc3)ccc2S1(=O)=O	inactive
C[C@H](CO)N1C[C@H](C)[C@@H](CN(C)Cc2ccc(Cl)c(Cl)c2)Oc2ccc(NS(=O)(=O)c3ccc(F)cc3)cc2CC1=O	inactive
CN(C)C(=O)N1C[C@@H]2[C@@H](C1)C(=O)N(C)C21CCN(S(C)(=O)=O)CC1	inactive
COC1C=CC23c4cc5c(cc4CN(CC2O)C3C1)OCO5 (stereo unspecified)	inactive
C[C@@H]1CN([C@@H](C)CO)C(=O)Cc2cc(NC(=O)c3ccncc3)ccc2O[C@@H]1CN(C)Cc1ccncc1	inactive
C[C@@H]1CCCCO[C@@H](CN(C)S(=O)(=O)c2ccc(Cl)cc2)[C@@H](C)CN([C@@H](C)CO)C(=O)c2cc(NS(=O)(=O)c3ccccc3)ccc2O1	inactive
CC(=O)C1CCC2C3CC=C4CC(OC(=O)CCC(=O)O)CCC4(C)C3CCC12C (stereo unspecified)	inactive
Cc1ccc(S(=O)(=O)Nc2cccc3c2O[C@H](CN(C)Cc2ccc(-c4ccccc4)cc2)[C@@H](C)CN([C@H](C)CO)C3=O)cc1	inactive
C[C@H](CO)N1C[C@H](C)[C@@H](CN(C)Cc2ccc(-c3ccccc3)cc2)Oc2ccc(NC(=O)Nc3ccc4c(c3)OCO4)cc2CC1=O	inactive
COc1ccc(S(=O)(=O)Nc2ccc3c(c2)CC(=O)N([C@H](C)CO)C[C@H](C)[C@H](CN(C)Cc2ccc(-c4ccccc4)cc2)O3)cc1	active

SMILES	cytotoxicity call
COc1ccc(-c2oc3cc(OC)c(OC)c(OC)c3c(=O)c2OC)cc1OC	active
C[C@H]1CCCCO[C@@H](CN(C)Cc2ccc(C(F)(F)F)cc2)[C@@H](C)CN([C@@H](C)CO)C(=O)c2cc(NC(=O)Nc3ccc(F)cc3)ccc2O1	active
COCC#Cc1cnc2c(c1)C(=O)N([C@@H](C)CO)C[C@H](C)[C@@H](CN(C)C(=O)c1cnccn1)O2	inactive
C[C@H]1CCCCO[C@@H](CN(C)C(=O)Nc2cccc3ccccc23)[C@@H](C)CN([C@@H](C)CO)C(=O)c2cc(NS(=O)(=O)c3ccccc3)ccc2O1	inactive
Cc1nc(-c2ccncc2)sc1CN	inactive
C[C@@H]1CN([C@@H](C)CO)C(=O)Cc2cc(NC(=O)NC3CCCCC3)ccc2O[C@@H]1CN(C)Cc1ccc(-c2ccccc2)cc1	inactive
COc1ccc(CN(C)C[C@H]2Oc3ccc(NC(=O)CCCCCC(=O)Nc4ccccc4N)cc3CC(=O)N([C@@H](C)CO)C[C@@H]2C)cc1	inactive
C[C@@H]1CN([C@H](C)CO)C(=O)c2cc(NS(C)(=O)=O)ccc2O[C@@H](C)CCCCO[C@H]1CN(C)Cc1ccc(Cl)c(Cl)c1	active
Cc1noc(C)c1S(=O)(=O)Nc1ccc2c(c1)C(=O)N([C@H](C)CO)C[C@@H](C)[C@@H](CN(C)Cc1ccccc1)OCCCC[C@@H](C)O2	inactive
Cc1noc(C)c1S(=O)(=O)Nc1ccc2c(c1)CC(=O)N([C@@H](C)CO)C[C@@H](C)[C@H](CN(C)Cc1ccc(Oc3ccccc3)cc1)O2	inactive
O=C(CCCCCCC(=O)Nc1ccc([C@H]2O[C@H](CSc3nc(-c4ccccc4)c(-c4ccccc4)o3)C[C@H](c3ccc(NC(=O)CCCCCCC(=O)NO)cc3)O2)cc1)NO	inactive
Cc1noc(C)c1S(=O)(=O)N(C)C[C@@H]1OCCCC[C@@H](C)Oc2ccc(NC(=O)Nc3ccc(F)cc3)cc2C(=O)N([C@H](C)CO)C[C@@H]1C	inactive
C[C@H]1CN([C@@H](C)CO)C(=O)c2cccc(NC(=O)Nc3ccc(C(F)(F)F)cc3)c2O[C@H]1CN(C)C(=O)NC1CCCCC1	inactive
C[C@H]1CN([C@@H](C)CO)C(=O)Cc2cc(NC(=O)CCN3CCOCC3)ccc2O[C@@H]1CN(C)S(=O)(=O)c1ccccc1	inactive
Cc1ccc(S(=O)(=O)Nc2ccc3c(c2)CC(=O)N([C@@H](C)CO)C[C@@H](C)[C@@H](CN(C)Cc2ccc(C(F)(F)F)cc2)O3)cc1	active
O=C(C[C@@H]1CC[C@H]2[C@@H](COC[C@H](O)CN2Cc2ccccc2F)O1)N[C@@H]1CCN(Cc2ccccc2)C1	inactive
CN(C)CC#Cc1ccc([C@@H]2[C@@H](CO)N3CCCCN(C(=O)CN(C)C)C[C@@H]23)cc1	inactive
O=C1C[C@@H](c2ccc(O[C@@H]3O[C@H](CO)[C@@H](O)[C@H](O)[C@H]3O)cc2)Oc2cc(O)ccc21	inactive
CC(=O)Nc1c(C)[nH]c2ncnn2c1=O	active
O=C(C[C@H]1CC[C@@H]2NC[C@H](O)COC[C@H]2O1)NCCN1CCCCC1	inactive
C[C@@H]1CN([C@@H](C)CO)C(=O)c2cccc(NC(=O)C3CCCCC3)c2O[C@@H]1CN(C)C(=O)Nc1ccc(C(F)(F)F)cc1	inactive
Cc1ccc(S(=O)(=O)N(C)C[C@H]2OCCCC[C@@H](C)Oc3ccc(NC(=O)Nc4ccc(C(F)(F)F)cc4)cc3C(=O)N([C@@H](C)CO)C[C@H]2C)cc1	inactive

SMILES	cytotoxicity call
C[C@@H]1CCCCO[C@H](CN(C)CC2CCCCC2)[C@H](C)CN([C@@H](C)CO)C(=O)c2cc(NS(=O)(=O)c3cccs3)ccc2O1	active
CC1OC(OC2C(O)CC(OC3C(O)CC(OC4CCC5(C)C(CCC6C5CCC5(C)C(C7=CC(=O)OC7)CCC65O)C4)OC3C)OC2C)CC(O)C1O (stereo unspecified)	active
O=C(NCCCN1CCOCC1)Nc1ccc(Cc2ccc(NC(=O)NCCCN3CCOCC3)cc2)cc1	inactive
C[C@@H]1CCCCO[C@H](CN(C)C(=O)c2ccccc2)[C@@H](C)CN([C@H](C)CO)C(=O)c2cc(NC(=O)Nc3ccccc3)ccc2O1	inactive
C[C@H](CO)N1C[C@H](C)[C@@H](CN(C)Cc2ccc(C(F)(F)F)cc2)Oc2c(NC(=O)Nc3ccc4c(c3)OCO4)cccc2C1=O	inactive
Cc1noc(C)c1S(=O)(=O)Nc1ccc2c(c1)C(=O)N([C@@H](C)CO)C[C@@H](C)[C@H](CN(C)C(=O)Nc1ccc(C(F)(F)F)cc1)OCCCC[C@H](C)O2	inactive
C[C@H]1CN([C@@H](C)CO)C(=O)c2cc(NC(=O)Nc3ccc(F)cc3)ccc2O[C@H]1CN(C)Cc1ccc(C(F)(F)F)cc1	inactive
C[C@@H]1CN([C@@H](C)CO)C(=O)c2cc(NC(=O)Nc3cccc4ccccc34)ccc2O[C@@H](C)CCCCO[C@@H]1CN(C)Cc1ccncc1	inactive
COc1ccc(NC(=O)Nc2ccc3c(c2)CC(=O)N([C@@H](C)CO)C[C@H](C)[C@@H](CN(C)C(=O)Nc2ccc(C(F)(F)F)cc2)O3)cc1	inactive
C[C@@H]1CN([C@@H](C)CO)C(=O)c2c(c3ccccc3n2C)-c2ccccc2CO[C@H]1CN(C)Cc1ccc(Cl)c(Cl)c1	inactive
COc1ccc(S(=O)(=O)N[C@@H]2CC[C@@H](CC(=O)N3CCC(Cc4ccccc4)CC3)O[C@@H]2CO)cc1	inactive
C[C@@H]1CN([C@@H](C)CO)C(=O)Cc2cc(NC(=O)Cc3cn(C)c4ccccc34)ccc2O[C@H]1CN(C)Cc1ccc(Cl)c(Cl)c1	inactive
C[C@H](CO)N1C[C@H](C)[C@H](CN(C)S(C)(=O)=O)OCCCC[C@H](C)Oc2ccc(NS(=O)(=O)c3ccccc3)cc2C1=O	inactive
CCCC[P+](CCCC)(CCCC)Cc1ccc(NC(=O)[C@H](Cc2ccc3ccccc3c2)N/C(=N/C2CCCCC2)NC2CCCCC2)cc1	inactive
C[C@@H]1CCCCO[C@@H](CN(C)Cc2ccc(C(=O)Nc3ccccc3N)cc2)[C@H](C)CN([C@H](C)CO)C(=O)c2cc(N(C)C)ccc2O1	active
CC(C)NC(=O)N(C)C[C@@H]1OCCCC[C@@H](C)Oc2ccc(NC(=O)Nc3ccccc3)cc2C(=O)N([C@@H](C)CO)C[C@H]1C	inactive
C[C@H](CO)N1C[C@H](C)[C@H](CN(C)C(=O)Nc2ccc(C(F)(F)F)cc2)Oc2c(NC(=O)C3CCCCC3)cccc2C1=O	active
Cc1noc(C)c1NC(=O)N[C@@H]1C=C[C@@H](CC(=O)N2CCN(C)CC2)O[C@H]1CO	inactive
C[C@@H]1CN([C@H](C)CO)C(=O)c2cccc(NS(=O)(=O)c3ccc(Cl)cc3)c2O[C@H]1CN(C)Cc1ccc(C(=O)Nc2ccccc2N)cc1	inactive
Cc1ccc(S(=O)(=O)N(C)C[C@H]2Oc3ccc(NC(=O)Cn4cnnn4)cc3CC(=O)N([C@H](C)CO)C[C@H]2C)cc1	inactive
C[C@H](CO)N1C[C@H](C)[C@@H](CN(C)C(=O)C2CC2)Oc2ncc(-c3ccc(C(=O)N(C)C)cc3)cc2C1=O	inactive
Cn1c(=O)n2n(c1=O)[C@H](C1CC1)C=C1CN3[C@@H]([C@H](Cc4ccccc4)OC(=O)[C@@H]3Cc3ccc(N=[N+]=[N-])cc3)[C@@H]12	inactive

Source: the antibiotic and cytotoxicity screens of Wong et al. (2023)
